In all, about 33,000 sequences were measured (“E-score (dimensionless, -0.5 to 0.5)”: median about -0.058, highest 2% from about 0.35 on). Only a selection was taken, and the highest values are over-represented in it overall.
These sequences were tested on MvaT (assay: PBM 8-mer E-score (mean of HK and ME arrays) (E-score (dimensionless, -0.5 to 0.5)); higher = stronger relative binding preference).
How it was run: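 Reported values are rank-based E-scores, taken as the mean of two universal arrays and parsed with a custom script. Each 8-mer score falls between -0.5 and 0.5. The arrays, ME and HK, were double-stranded 60-mers with a constant 25-mer primer region and a variable 35-mer region covering all 8-mers. They were probed, by an earlier protocol, with full-length P. aeruginosa MvaT carrying an N-terminal glutathione S-transferase fusion.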

Sequence | PBM 8-mer E-score
CCAATTAA | 0.306
TTGATAAA | 0.253
ATTATATC | 0.444
AAATTATA | 0.45
GCATATAA | 0.374
CACCCAGA | -0.158
CCGCAGAC | -0.181
CCTTTGAG | -0.158
CAACTCCA | -0.0538
GACTATTA | 0.305
GACCATAA | -0.0261
TGTAAAAA | 0.208
ATATTGTA | 0.376
AAATAAGC | 0.275
CAAGTTAG | 0.194
CTAAGTTC | 0.232
CTACATTA | 0.241
ATGAATTA | 0.295
TTAAACAA | 0.321
TTAATGAA | 0.393
AATATATG | 0.446
AATTTAAA | 0.443
ATACAAAA | 0.304
AAAAAATG | 0.0805
CAGTAATA | 0.273

Sequence | PBM 8-mer E-score
ACACTAAT | 0.345
AGAATAGG | -0.0847
CTTACGCA | -0.158
CATGATGC | -0.011
AGCTTGCG | -0.227
CGACTCAA | -0.0083
TTGAGAAA | 0.135
ATCGGTAA | -3.6e-06
ACATAAAA | 0.23
CGGGTTCC | -0.15
GCCGATGA | -0.199
GCGTATTA | 0.193
CTGATACA | 0.0751
GTTTAAGA | 0.246
ACCATATC | 0.099
AACTTCAG | 0.158
TATTAAAA | 0.41
ATTTACTG | 0.247
ACTTTAAC | 0.326
AACAATAA | 0.422
GCTATGGA | -0.0686
AATAAATT | 0.436
GGGCTCCA | -0.168
ACATAATA | 0.401
CAGGCCGG | -0.188

Sequence | PBM 8-mer E-score
ATAATTCG | 0.228
TAGTAATA | 0.352
AAAATAAT | 0.422
AGTTTAAG | 0.257
ATTAATGC | 0.341
CCTCACCC | -0.165
AGCGGGAT | -0.138
ATATACTG | 0.322
CATATGCA | 0.164
CTAAGTCA | -0.101
AACATATT | 0.392
AACATTAC | 0.234
CATTATGA | 0.214
AAACTATT | 0.371
TCCAGGCA | -0.215
TAAAGGAA | 0.0516
TAAGCCTA | -0.0915
ACTAGGCT | -0.105
CAGGGTTC | -0.251
TGATTTAA | 0.347
ATTGCAAT | 0.27
CATGGAGC | -0.21
TGGTTGAA | -0.0872
ATGTATTA | 0.399
GTATAAAA | 0.216

Sequence | PBM 8-mer E-score
AAATTATT | 0.401
GCGAGTCA | -0.112
ATTTGTTG | 0.172
CTTAATCA | 0.174
AGGGAGAG | -0.161
ATGTTTAA | 0.391
AGTAATAA | 0.327
AATAACAT | 0.32
AAATAACA | 0.336
CCCGTGCG | -0.273
GGGTAACC | -0.246
GCATATAC | 0.311
AAGTAATA | 0.379
AAATTAAA | 0.399
ATAATTAA | 0.456
CATAAATG | 0.112
AATTATCG | 0.336
ACTTAGAG | 0.106
GTCTAATA | 0.269
ATAACTAT | 0.388
AGTTAAAC | 0.242
AATTAACC | 0.262
ACGGCAAC | -0.107
CAGCTTAG | -0.203
ATTTTACA | 0.371

Sequence | PBM 8-mer E-score
ATAAGTAG | 0.341
GCCACACC | -0.0459
GTGATATA | 0.247
TCTAATAA | 0.332
CGTATTAC | 0.17
ACACCATA | 0.0603
AATATTAC | 0.372
ATATATAG | 0.468
CAAATTTA | 0.22
TAACAGGA | 0.223
CTCAATAA | 0.307
CTCTATAC | 0.00646
GATTAATA | 0.446
ACTTTTAC | 0.211
ATTTTAAC | 0.307
CATTTATC | 0.241
AAGATTGG | 0.154
GTTATATA | 0.456
AGCTCCCG | -0.29
ACAATAAC | 0.324
CATAAGGA | -0.0113
CTGATAGC | -0.222
AATATACC | 0.324
ATACTCGG | 0.0138
CCCCAAAA | -0.131

Sequence | PBM 8-mer E-score
GTAAAATA | 0.345
GGTCTGTA | -0.219
TGAGTTAA | 0.272
CGGAAAAG | 0.00958
CGTTTTGC | 0.0694
ACAATCAC | 0.00599
GCCTGTCC | -0.241
GGAATAAA | 0.289
AATACATG | 0.224
CAATTTGG | 0.0733
AATATGTC | 0.233
AAGTTCAA | 0.398
ATGTTAAA | 0.329
GGCGATAA | 0.137
CTGTGCTA | -0.0139
ACTATACA | 0.241
AAATAAGG | 0.322
GAAATGTA | 0.259
AATAACCC | 0.226
GTACATAA | 0.297
GAAAGTTA | 0.346
GCTAGAGA | -0.188
ATCCATGC | -0.188
ATGTTAAG | 0.178
CGCAACCC | -0.0943

Sequence | PBM 8-mer E-score
AATATTGG | 0.278
ACAGTTAA | 0.299
AAATAAAA | 0.419
CGGTGGCA | -0.169
AAGAAGAC | -0.0906
CCAGATAA | 0.165
GATTACAA | 0.188
GATCTGAC | -0.0641
GATTAATC | 0.317
ATAATGTA | 0.401
ACTTAAAG | 0.159
ATAACTTC | 0.351
ACATATAA | 0.446
AGTAATTG | 0.293
AATAATGG | 0.372
AATAAATA | 0.434
AAAAAAAT | 0.227
AAAAAGTC | 0.17
AAGAGACT | -0.04
CTCTCTAC | -0.0519
AGGGCATG | -0.207
TCTTATAA | 0.369
ATCTCGAA | -0.0688
CTAACTAA | 0.286
AGTTTTAG | 0.162

Sequence | PBM 8-mer E-score
TTATACAA | 0.359
ATTGTTAG | 0.235
ATGTCAGC | -0.039
CAATGTAA | 0.236
CATTTATA | 0.347
ACAGGCCG | -0.147
AACAACTC | 0.185
AATTAAGA | 0.277
ACCGTAGA | -0.0538
GCAATTAC | 0.169
CAATTAAG | 0.24
ACTTACAA | 0.307
CTATACAA | 0.202
AAAATCAA | 0.18
GATATTCA | 0.0985
GAGTATTA | 0.269
CTGAATAA | 0.226
GATAAATC | 0.137
ACTTATAT | 0.424
CTTTAAAA | 0.287
AAGACAGC | 0.081
GGAAATAA | 0.31
ATATAGAG | 0.351
AAGCTTTA | 0.0937
GAGTTAAC | 0.254

Sequence | PBM 8-mer E-score
GAAACAAA | 0.271
AAGTTTCA | 0.303
AACCGAAG | 0.0622
CCGGTAAA | 0.0751
GGAGTCAA | -0.134
GTAATTAA | 0.343
AAAATTAC | 0.149
GATTATGC | 0.148
ATAAGTAT | 0.356
CTATGCAG | -0.146
ATAAGTAA | 0.371
AGTCATTA | 0.14
CGTGCGGA | -0.146
ACGTATGA | -0.1
AATATTAT | 0.445
CAATATTG | 0.377
GATAATAC | 0.301
CTAATTAA | 0.413
GCCTAGCC | -0.187
ATATAGAC | 0.224
ATTGTTAA | 0.393
GTGGCCAA | -0.191
CAAATAAA | 0.301
AGATATAG | 0.208
AGAACTTG | 0.214

Sequence | PBM 8-mer E-score
AGAAACGG | -0.0989
ATATTAAA | 0.466
AGATTAAG | 0.175
ATATTACG | 0.299
AACTATAC | 0.227
GTTATAGA | 0.222
TGATTAAA | 0.27
ACATATCG | 0.243
CCTGGTTC | -0.254
AGGTATAA | 0.291
CGTATAAG | 0.147
AACAATTC | 0.27
GATATAAA | 0.344
GCTCGCAA | -0.107
GCAATTAA | 0.324
CCTAATTC | 0.0847
CCCGGTTA | 0.00633
ATATATCA | 0.427
GAATTAAC | 0.256
CTCACCAC | -0.026
CTTACTTC | 0.208
AGGATAAT | 0.353
TAATAGGA | 0.222
GATCGTGA | -0.153
GAATTCAA | 0.0832

Sequence | PBM 8-mer E-score
CAAAGTAA | 0.216
ATCTTGCC | 0.0286
AACGGACA | -0.037
ATGAAACA | 0.181
TGATACAA | 0.145
ATTAGCAC | 0.0511
GATAATGC | 0.151
CCTATAAC | 0.186
ATTAACAA | 0.381
CCCTAAGG | -0.289
AAAACCGC | 0.058
CGCTTGCC | -0.327
ACGTGGCC | -0.18
GCATTTAA | 0.326
AGCCCGGA | -0.201
ATACCGAG | -1.06e-05
CATGTCAG | -0.042
AAAATTTT | 0.354
AAGTAATT | 0.392
ACTTAAAA | 0.226
AGGTCGCG | -0.202
CCTTACCG | -0.129
TGAAATAA | 0.314
ACAAACCA | 0.185
GCTATAAC | 0.13

Sequence | PBM 8-mer E-score
GGATTTTA | 0.112
ATGGAGAC | -0.0433
AACGTAGT | 0.000134
CTATATCA | 0.16
TATAACGA | 0.374
GTGTTATA | 0.32
GCAATATA | 0.414
CACAACGA | 0.0491
CTCTATTA | 0.267
TAACTAAA | 0.312
ATAAAAAC | 0.274
GTATATAA | 0.401
CATAATAC | 0.327
AATTACAT | 0.327
ATTTATTC | 0.295
ATTACTTA | 0.334
CCGCGGCG | -0.0831
ATAATACA | 0.407
GCATATGA | 0.176
GGTATGAC | -0.144
GAGTAGAA | 0.0154
CTATAATC | 0.295
AACTTTCG | 0.255
CGTGGATA | 0.112
AAATAACT | 0.375

Sequence | PBM 8-mer E-score
CTTTTGTC | 0.0941
ACAATAAG | 0.276
AAACATAT | 0.361
ATACCAAG | -0.0486
ATTATGAA | 0.269
CCCTTTCC | -0.188
AAAGGTCC | -0.197
ATAAATAA | 0.442
ACCAGACG | -0.141
GGATAAAA | 0.265
ATATATCC | 0.38
TCACCTCA | -0.163
ACTATGTG | 0.172
ACATATTA | 0.44
GTAAATGA | 0.222
AATATCAT | 0.294
AAAATTGT | 0.269
AAGTATAA | 0.379
ACCTGGGG | -0.366
ATAACAAG | 0.283
GACAAATC | -0.0221
AAAGTATG | 0.216
CCAATATC | 0.194
CACCAGCC | -0.0802
GACATAGA | 0.0048

Sequence | PBM 8-mer E-score
CCGGGACC | -0.311
AGTTAACC | 0.142
TACATATA | 0.402
ACCCGGGA | -0.218
AGGAACCT | -0.139
TATATAGA | 0.434
ATACATCA | 0.192
CTGCAGCC | -0.148
GCCAGAAC | -0.0482
CCTGGTAA | -0.0325
GTAGTGCA | -0.115
AATGGGAT | 0.138
CCATATAA | 0.343
AGATGAGA | 0.0308
AATATTTG | 0.349
AAGGGGTA | -0.15
CCGTTATA | 0.308
AGATAAAT | 0.241
AGTGCTAT | 0.172
